Test results reported in PubChem BioAssay (EPA / NIEHS).
Results filed as inconclusive are left out. Calls of active or inactive are those of the source. How the source made its calls, unless noted: active means hit-call score of the fitted dose curve at least 0.9, where 1 is the maximum; inactive means score below 0.9.

How the values were obtained:
[1] = biological target: Glucocorticoid receptor (Homo sapiens) (UniProt P04150); assay: ATG_GR_TRANS: Attagene TRANS-FACTORIAL HepG2 Assay for human Glucocorticoid Receptor (GR) (AID 2282978; active means hit-call score of the fitted dose curve at least 0.9, where 1 is the maximum;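 further: activators score as hits since higher reporter transcript over DMSO is fitted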); settings: HepG2 Attagene TRANS GR reporter, mRNA transcription
In short: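 HepG2 transient transfection, multiple reporter units, GAL4-UAS under NR-GAL4 chimera control. 24 h treatment. Reporter mRNA by RT-PCR/CE fluorescence, DMSO as negative control.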

[2] = biological target: Bile acid receptor (Homo sapiens) (UniProt Q96RI1); assay: ATG_FXR_TRANS: Attagene TRANS-FACTORIAL HepG2 Assay for Farnesoid X Receptor (FXR) (AID 2282979; active means hit-call score of the fitted dose curve at least 0.9, where 1 is the maximum;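 further: hits raise reporter mRNA above DMSO so AC50 marks FXR activation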); settings: HepG2 Attagene TRANS FXR-GAL4 reporter transcription
In short: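 Read-out: fluorescent reporter transcripts quantified by capillary electrophoresis after RT-PCR of total RNA. Source cells were HepG2 transiently carrying chimeric NR-GAL4 plus GAL4-UAS reporter units, dosed 24 h. Activity fitted upward relative to DMSO baseline.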

[3] = biological target: Oxysterols receptor LXR-alpha (Homo sapiens) (UniProt Q13133); assay: ATG_LXRa_TRANS: Attagene TRANS-FACTORIAL HepG2 Assay for human Liver X Receptor alpha (LXRa) (AID 2282980; active means hit-call score of the fitted dose curve at least 0.9, where 1 is the maximum); settings: HepG2 Attagene TRANS reporter, LXRa transactivation
In short: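 Read-out: reporter transcript levels by RT-PCR plus capillary electrophoresis, fluorescence intensity. Transiently transfected HepG2, exogenous NR-GAL4 chimera, GAL4-UAS reporters; 24 h compound exposure. Activity = increase over DMSO negative control.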

[4] = biological target: Oxysterols receptor LXR-beta (Homo sapiens) (UniProt P55055); assay: ATG_LXRb_TRANS: Attagene TRANS-FACTORIAL HepG2 Assay for human Liver X Receptor beta (LXRb) (AID 2282981; active means hit-call score of the fitted dose curve at least 0.9, where 1 is the maximum); settings: HepG2 Attagene TRANS GAL4-LXRb reporter, mRNA
In short: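 Multiplexed reporter assay, HepG2, 24 h dosing. Fluorescence of labelled RT-PCR products after capillary electrophoresis gives transcript level; positive fitting direction relative to DMSO.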

[5] = ATG_M_32_TRANS: Attagene TRANS-FACTORIAL HepG2 Assay for M32 Transcription Factor (Internal Marker) (AID 2282984; active means hit-call score of the fitted dose curve at least 0.9, where 1 is the maximum;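 further: transcript level of a background control reporter unit measured by RT-PCR and capillary electrophoresis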); settings: HepG2 Attagene TRANS M32 internal marker reporter
In short: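 Internal-marker readout from a multiplexed transcription reporter panel. HepG2 cells were transfected with GAL4-UAS reporter units, treated 24 hours, and reporter transcript levels determined by fluorescence after RT-PCR and capillary separation.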

[6] = biological target: Nuclear receptor subfamily 4 group A member 2 (Homo sapiens) (UniProt P43354); assay: ATG_NURR1_TRANS: Attagene TRANS-FACTORIAL HepG2 Assay for human Nuclear Receptor Related Protein 1 (NURR1) (AID 2282985; active means hit-call score of the fitted dose curve at least 0.9, where 1 is the maximum); settings: HepG2 Attagene TRANS reporter, mRNA readout
In short: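 Endpoint: reporter mRNA increase relative to DMSO. HepG2 cells transfected with reporter units, treated 24 h; RNA processed by RT-PCR, labelling, HpaI digestion and capillary electrophoresis.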

[7] = biological target: Transcriptional activator Myb (Homo sapiens) (UniProt P10242); assay: ATG_Myb_CIS: Attagene CIS-FACTORIAL HepG2 Assay for human Myeloblastosis (Myb) Proto-Oncogene Transcription Factor (AID 2282986); settings: HepG2 Attagene CIS-FACTORIAL Myb reporter transcription; actives raise or lower the signal
In short: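 Multiplexed cis-reporter system in HepG2: transient transfection, 24 h treatment, mRNA readout by RT-PCR and capillary electrophoresis. Both increases and decreases are scored versus DMSO negative control.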

[8] = biological target: Nuclear respiratory factor 1 (Homo sapiens) (UniProt Q16656); assay: ATG_NRF1_CIS: Attagene CIS-FACTORIAL HepG2 Assay for human Nuclear Respiratory Factor 1 (NRF1) Orphan Gene (AID 2282987); settings: HepG2 NRF1 cis-element reporter, Attagene multiplex; actives raise or lower the signal
In short: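 Endogenous factor activity was captured via cis-element-driven reporter transcripts in HepG2 cells. Following 24 h chemical treatment, transcripts were quantified by RT-PCR and capillary electrophoresis.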

[9] = ATG_NFI_CIS: Attagene CIS-FACTORIAL HepG2 Assay for human Nuclear Factor I (NFI) (AID 2282989); settings: HepG2 cis-regulatory reporter, NFI response element transcription; actives raise or lower the signal
In short: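 Cells: human liver HepG2, transiently transfected with promoter-regulated reporter transcription units. Exposure 24 h. Detection: fluorescent RT-PCR products separated by capillary electrophoresis, normalised to DMSO negative control.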

[10] = biological target: Myc proto-oncogene protein (Homo sapiens) (UniProt P01106); assay: ATG_Myc_CIS: Attagene CIS-FACTORIAL HepG2 Assay for human Myelocytomatosis (Myc) Proto-Oncogene Transcription Factor (AID 2282990); settings: HepG2, Attagene cis-reporter transcription factor activity; actives raise or lower the signal
In short: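 Transiently transfected HepG2 cells bearing cis-promoter reporter units for endogenous transcription factors; 24 h exposure. Reporter mRNA measured by RT-PCR, 6-FAM primer extension, HpaI cut and capillary electrophoresis; bidirectional fit relative to DMSO.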

[11] = ATG_NRF2_ARE_CIS: Attagene CIS-FACTORIAL HepG2 Assay for human Nuclear Factor Erythroid 2 Related Factor 2 (NFR2) response to Antioxidant Response Elements (ARE) (AID 2282992); settings: HepG2 Attagene ARE/NRF2 reporter, transcription factor activity; actives raise or lower the signal;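 on AC50: reporter mRNA level measured by RT-PCR and capillary electrophoresis fluorescence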
In short: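 Endogenous transcription factor activity in human liver HepG2 cells is tracked via a cis-element-driven reporter within a multiplexed set. mRNA induction is read by RT-PCR and capillary electrophoresis after 24 h, with DMSO as baseline.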

[12] = ATG_Oct_MLP_CIS: Attagene CIS-FACTORIAL HepG2 Assay for human Octamer-Binding Transcription Factor (Oct) (AID 2282993); settings: HepG2 Attagene cis-factorial Oct reporter, mRNA; actives raise or lower the signal
In short: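 HepG2, transient MRTU transfection, cis promoter elements; 24 h dosing; RT-PCR/CE fluorescence read-out of reporter mRNA; fit both directions vs DMSO.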

[13] = BSK_3C_uPAR: BioMAP Diversity Plus: 3C Assay for Urokinase-type plasminogen activator receptor (uPAR) Biomarker Activity (AID 2282998); settings: BioMAP 3C HUVEC, uPAR biomarker ELISA; actives raise or lower the signal
In short: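 A multiplexed primary-cell system built on human umbilical vein endothelium was used, with chemical present for 24 h before reading. Cell-surface uPAR was detected by ELISA; signal change in either direction counted against DMSO.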

[14] = biological target: Hepatocyte nuclear factor 4-alpha (Homo sapiens) (UniProt P41235); assay: ATG_HNF4a_TRANS: Attagene TRANS-FACTORIAL HepG2 Assay for human Hepatocyte Nuclear Factor 4 alpha (HNF4a) (AID 2282982; active means hit-call score of the fitted dose curve at least 0.9, where 1 is the maximum); settings: HepG2 HNF4a transactivation reporter, mRNA readout
In short: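 Endpoint reflects transcriptional activation of a GAL4-UAS reporter by an HNF4a-GAL4 chimera in transfected HepG2 cells, 24 h post-dosing. Fluorescence from RT-PCR products separated by capillary electrophoresis; DMSO baseline.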

[15] = ATG_NF_kB_CIS: Attagene CIS-FACTORIAL HepG2 Assay for human Nuclear Factor Kappa B (NF-kB) (AID 2282991); settings: HepG2 Attagene cis-factorial NF-kB reporter mRNA; actives raise or lower the signal
In short: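 After 24 h compound incubation, transfected HepG2 cells yield total RNA; reporter cDNA is PCR-amplified, end-labelled with 6-FAM, HpaI-digested and analysed on a genetic analyser. Endogenous factor activity, DMSO-referenced bidirectional fit.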

[16] = biological target: Cellular tumor antigen p53 (Homo sapiens) (UniProt P04637); assay: ATG_p53_CIS: Attagene CIS-FACTORIAL HepG2 Assay for human p53 Transcription Factor (AID 2282994); settings: HepG2 p53 cis-element reporter, Attagene mRNA; actives raise or lower the signal
In short: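 Steps: transfect HepG2 with multiplexed cis reporter constructs; dose chemicals 24 h; extract RNA, reverse-transcribe, PCR-amplify reporter sequences; FAM-label, HpaI-digest, resolve fragments by CE. Activity fitted both directions relative to DMSO.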

[17] = ATG_M_06_TRANS: Attagene TRANS-FACTORIAL HepG2 Assay for M06 Transcription Factor (Internal Marker) (AID 2282983; active means hit-call score of the fitted dose curve at least 0.9, where 1 is the maximum); settings: HepG2 Attagene TRANS M06 internal marker reporter
In short: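 Read-out: fluorescent reporter cDNA fragments resolved by capillary electrophoresis after RT-PCR and HpaI cut. Source cells were HepG2 carrying transfected multi-reporter GAL4 constructs, dosed 24 h. Increase over DMSO control analysed.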

[18] = BSK_3C_TissueFactor: BioMAP Diversity Plus: 3C Assay for Tissue Factor Biomarker Activity (AID 2282997); settings: BioMAP 3C HUVEC, tissue factor biomarker readout; actives raise or lower the signal
In short: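 HUVEC, 3C system, 24 h post-dose; Tissue Factor by ELISA; bidirectional fit vs DMSO baseline.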

[19] = biological target: Estrogen-related receptor gamma (Homo sapiens) (UniProt P62508); assay: ATG_ERRg_TRANS: Attagene TRANS-FACTORIAL HepG2 Assay for human Estrogen-Related Receptor gamma (ERRg) (AID 2282977; active means hit-call score of the fitted dose curve at least 0.9, where 1 is the maximum;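 further: hits increase reporter signal over DMSO so potencies reflect activators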); settings: HepG2 Attagene TRANS reporter, ERRg transactivation
In short: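 Exogenous NR-Gal4 chimera activity measured as reporter transcript induction after 24 h in transiently transfected HepG2 cells. RNA reverse-transcribed, PCR-amplified, 6-FAM-labelled and resolved by capillary electrophoresis; increase over DMSO baseline.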

Measured: AC50

Glucocorticoid receptor (Homo sapiens), sequence (P04150 whole entry, looked up, the tested form may be a part): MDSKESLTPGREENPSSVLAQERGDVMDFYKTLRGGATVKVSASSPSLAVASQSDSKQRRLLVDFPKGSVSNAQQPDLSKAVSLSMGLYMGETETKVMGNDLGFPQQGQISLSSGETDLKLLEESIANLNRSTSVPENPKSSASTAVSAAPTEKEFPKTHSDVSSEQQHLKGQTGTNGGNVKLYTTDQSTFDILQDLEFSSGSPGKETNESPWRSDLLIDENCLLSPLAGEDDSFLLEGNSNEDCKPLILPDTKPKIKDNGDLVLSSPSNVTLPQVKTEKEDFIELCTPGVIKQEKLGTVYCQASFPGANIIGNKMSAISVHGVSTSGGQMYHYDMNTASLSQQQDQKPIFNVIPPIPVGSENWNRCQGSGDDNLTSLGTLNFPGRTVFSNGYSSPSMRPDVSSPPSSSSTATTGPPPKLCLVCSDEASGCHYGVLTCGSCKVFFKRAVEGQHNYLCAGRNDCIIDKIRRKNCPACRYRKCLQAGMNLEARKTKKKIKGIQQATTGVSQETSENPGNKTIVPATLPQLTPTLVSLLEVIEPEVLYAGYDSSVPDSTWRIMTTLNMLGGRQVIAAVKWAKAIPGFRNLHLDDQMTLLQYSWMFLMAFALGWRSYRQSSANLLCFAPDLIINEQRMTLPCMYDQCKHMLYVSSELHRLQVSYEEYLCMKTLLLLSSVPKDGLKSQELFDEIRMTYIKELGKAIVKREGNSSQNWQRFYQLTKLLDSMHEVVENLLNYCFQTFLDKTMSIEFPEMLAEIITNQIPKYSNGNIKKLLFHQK
Nuclear respiratory factor 1 (Homo sapiens), sequence (Q16656 whole entry, looked up): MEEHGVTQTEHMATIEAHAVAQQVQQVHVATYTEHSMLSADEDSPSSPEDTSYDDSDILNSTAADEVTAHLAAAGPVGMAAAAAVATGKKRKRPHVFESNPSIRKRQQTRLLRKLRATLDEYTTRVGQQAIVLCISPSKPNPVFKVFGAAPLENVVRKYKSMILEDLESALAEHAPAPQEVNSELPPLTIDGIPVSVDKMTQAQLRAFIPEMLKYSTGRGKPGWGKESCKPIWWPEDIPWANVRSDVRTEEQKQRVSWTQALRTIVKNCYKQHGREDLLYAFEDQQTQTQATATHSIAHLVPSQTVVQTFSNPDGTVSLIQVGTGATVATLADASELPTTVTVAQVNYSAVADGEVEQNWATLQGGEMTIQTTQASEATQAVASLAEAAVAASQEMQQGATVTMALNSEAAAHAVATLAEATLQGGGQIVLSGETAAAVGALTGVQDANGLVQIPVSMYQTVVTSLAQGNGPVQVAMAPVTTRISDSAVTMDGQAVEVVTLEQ
Bile acid receptor (Homo sapiens), sequence (Q96RI1 whole entry, looked up, the tested form may be a part): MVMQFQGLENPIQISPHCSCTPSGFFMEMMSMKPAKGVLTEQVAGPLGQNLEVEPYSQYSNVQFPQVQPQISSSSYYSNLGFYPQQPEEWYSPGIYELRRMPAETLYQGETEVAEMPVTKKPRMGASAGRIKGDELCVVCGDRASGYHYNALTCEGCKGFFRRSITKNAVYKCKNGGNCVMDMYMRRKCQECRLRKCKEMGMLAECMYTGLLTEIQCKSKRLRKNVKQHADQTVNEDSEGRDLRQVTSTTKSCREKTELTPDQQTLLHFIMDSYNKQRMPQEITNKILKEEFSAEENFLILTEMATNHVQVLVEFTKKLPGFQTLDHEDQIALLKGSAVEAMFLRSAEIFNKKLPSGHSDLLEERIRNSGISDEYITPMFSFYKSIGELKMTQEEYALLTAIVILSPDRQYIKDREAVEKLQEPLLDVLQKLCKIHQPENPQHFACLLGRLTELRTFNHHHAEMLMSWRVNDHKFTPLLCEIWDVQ
Oxysterols receptor LXR-beta (Homo sapiens), sequence (P55055 whole entry, looked up, the tested form may be a part): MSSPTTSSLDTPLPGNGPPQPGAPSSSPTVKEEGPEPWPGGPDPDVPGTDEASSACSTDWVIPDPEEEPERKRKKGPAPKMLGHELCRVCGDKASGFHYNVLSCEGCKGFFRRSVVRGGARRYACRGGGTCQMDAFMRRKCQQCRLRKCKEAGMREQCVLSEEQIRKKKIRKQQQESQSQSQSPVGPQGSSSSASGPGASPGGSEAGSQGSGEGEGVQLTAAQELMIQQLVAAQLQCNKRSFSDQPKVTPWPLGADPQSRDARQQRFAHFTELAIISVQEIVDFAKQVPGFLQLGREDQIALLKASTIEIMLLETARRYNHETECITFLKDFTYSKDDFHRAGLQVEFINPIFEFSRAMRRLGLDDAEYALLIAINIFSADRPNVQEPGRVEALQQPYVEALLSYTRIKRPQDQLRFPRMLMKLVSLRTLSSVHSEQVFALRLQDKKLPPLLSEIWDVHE
Myc proto-oncogene protein (Homo sapiens), sequence (P01106 whole entry, looked up): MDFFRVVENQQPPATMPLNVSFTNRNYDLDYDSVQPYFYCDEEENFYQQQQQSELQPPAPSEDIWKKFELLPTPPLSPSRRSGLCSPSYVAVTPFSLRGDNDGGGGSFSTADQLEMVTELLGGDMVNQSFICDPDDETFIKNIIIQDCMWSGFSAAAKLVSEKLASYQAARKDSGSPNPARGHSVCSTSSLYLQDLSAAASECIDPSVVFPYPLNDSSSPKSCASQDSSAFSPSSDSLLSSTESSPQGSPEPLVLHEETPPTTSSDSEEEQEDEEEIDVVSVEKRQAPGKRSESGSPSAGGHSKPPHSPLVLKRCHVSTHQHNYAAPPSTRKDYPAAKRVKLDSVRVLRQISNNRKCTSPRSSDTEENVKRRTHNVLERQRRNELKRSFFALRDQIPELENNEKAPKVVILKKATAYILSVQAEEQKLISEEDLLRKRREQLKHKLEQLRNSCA
Hepatocyte nuclear factor 4-alpha (Homo sapiens), sequence (P41235 whole entry, looked up, the tested form may be a part): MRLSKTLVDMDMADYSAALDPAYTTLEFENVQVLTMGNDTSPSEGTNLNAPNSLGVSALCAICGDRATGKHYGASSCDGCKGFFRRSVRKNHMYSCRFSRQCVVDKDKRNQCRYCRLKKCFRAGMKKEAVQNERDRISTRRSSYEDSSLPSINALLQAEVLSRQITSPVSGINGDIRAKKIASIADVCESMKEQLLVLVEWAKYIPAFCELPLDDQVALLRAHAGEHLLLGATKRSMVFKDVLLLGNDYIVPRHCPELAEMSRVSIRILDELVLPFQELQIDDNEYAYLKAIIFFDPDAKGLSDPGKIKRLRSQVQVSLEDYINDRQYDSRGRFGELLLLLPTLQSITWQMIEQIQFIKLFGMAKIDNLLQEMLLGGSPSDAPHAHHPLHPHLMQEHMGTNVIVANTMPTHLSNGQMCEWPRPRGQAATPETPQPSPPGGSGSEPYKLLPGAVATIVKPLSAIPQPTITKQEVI
Transcriptional activator Myb (Homo sapiens), sequence (P10242 whole entry, looked up): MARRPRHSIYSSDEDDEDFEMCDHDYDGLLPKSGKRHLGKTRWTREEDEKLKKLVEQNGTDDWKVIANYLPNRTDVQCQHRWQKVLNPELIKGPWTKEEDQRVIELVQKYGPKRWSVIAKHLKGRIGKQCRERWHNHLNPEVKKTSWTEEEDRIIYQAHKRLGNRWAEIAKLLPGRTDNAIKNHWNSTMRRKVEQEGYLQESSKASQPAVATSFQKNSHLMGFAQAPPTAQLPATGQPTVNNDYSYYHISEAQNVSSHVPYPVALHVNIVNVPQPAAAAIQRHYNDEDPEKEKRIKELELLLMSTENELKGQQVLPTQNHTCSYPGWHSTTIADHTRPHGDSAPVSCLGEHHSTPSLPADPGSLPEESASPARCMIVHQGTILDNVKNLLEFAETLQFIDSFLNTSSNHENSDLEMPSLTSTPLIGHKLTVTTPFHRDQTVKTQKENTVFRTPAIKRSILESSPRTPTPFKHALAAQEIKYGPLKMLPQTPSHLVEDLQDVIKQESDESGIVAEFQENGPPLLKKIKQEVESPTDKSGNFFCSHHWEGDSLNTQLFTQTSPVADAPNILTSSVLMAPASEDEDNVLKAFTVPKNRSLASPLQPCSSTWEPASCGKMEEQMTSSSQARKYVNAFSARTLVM
Cellular tumor antigen p53 (Homo sapiens), sequence (P04637 whole entry, looked up, the tested form may be a part): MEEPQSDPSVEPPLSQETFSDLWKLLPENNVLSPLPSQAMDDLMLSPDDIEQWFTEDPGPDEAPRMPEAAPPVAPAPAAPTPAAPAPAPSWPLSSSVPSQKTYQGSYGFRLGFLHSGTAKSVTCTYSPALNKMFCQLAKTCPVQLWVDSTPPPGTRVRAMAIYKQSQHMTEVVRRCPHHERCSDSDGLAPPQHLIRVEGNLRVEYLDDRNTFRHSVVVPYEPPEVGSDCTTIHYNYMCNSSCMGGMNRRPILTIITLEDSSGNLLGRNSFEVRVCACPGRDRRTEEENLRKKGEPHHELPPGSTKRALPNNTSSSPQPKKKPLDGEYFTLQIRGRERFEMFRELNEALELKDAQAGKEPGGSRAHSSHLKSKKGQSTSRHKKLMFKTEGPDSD
Nuclear receptor subfamily 4 group A member 2 (Homo sapiens), sequence (P43354 whole entry, looked up): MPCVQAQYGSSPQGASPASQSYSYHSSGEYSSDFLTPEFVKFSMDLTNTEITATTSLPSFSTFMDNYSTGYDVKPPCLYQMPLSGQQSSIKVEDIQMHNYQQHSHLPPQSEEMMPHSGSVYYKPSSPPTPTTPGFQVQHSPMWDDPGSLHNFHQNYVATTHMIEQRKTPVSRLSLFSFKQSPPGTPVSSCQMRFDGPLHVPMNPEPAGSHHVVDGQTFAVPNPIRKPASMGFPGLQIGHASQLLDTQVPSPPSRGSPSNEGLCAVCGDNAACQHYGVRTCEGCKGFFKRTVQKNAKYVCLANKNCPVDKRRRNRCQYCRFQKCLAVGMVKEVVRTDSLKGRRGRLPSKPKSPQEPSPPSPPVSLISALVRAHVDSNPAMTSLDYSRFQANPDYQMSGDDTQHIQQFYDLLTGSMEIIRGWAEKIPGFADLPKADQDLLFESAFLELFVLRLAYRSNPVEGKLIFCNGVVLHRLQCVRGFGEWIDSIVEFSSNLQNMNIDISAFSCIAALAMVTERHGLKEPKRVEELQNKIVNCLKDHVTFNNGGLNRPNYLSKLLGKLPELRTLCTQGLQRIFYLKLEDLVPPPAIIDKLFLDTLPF

O=[N+]([O-])/N=C1\NCCN1Cc1ccc(Cl)nc1
not listed: [14] | [15] | [16] | [17] | [18] | [19]
inactive: all other assays above

O=C1c2ccccc2C(=O)N1SC(Cl)(Cl)Cl
active: [11] 14.8 µM
not listed: [1] | [2] | [3] | [17] | [18] | [19]
inactive: all other assays above

CN1CSC(=S)N(C)C1
active: [9] 69.1 µM | [11] 21.7 µM | [12] 24.6 µM
not listed: [2] | [14] | [18] | [19]
inactive: all other assays above

COc1nn(CSP(=S)(OC)OC)c(=O)s1
active: [11] 23.4 µM | [12] 18 µM
not listed: [6] | [14] | [18] | [19]
inactive: all other assays above

CC1(c2ccc(Oc3ccccc3)cc2)OC(=O)N(Nc2ccccc2)C1=O (centres undefined)
active: [11] 1.61 µM | [12] 2.01 µM | [13] 25.9 µM
not listed: [2] | [15] | [17] | [18] | [19]
inactive: all other assays above

COC(=O)c1ccccc1S(=O)(=O)NC(=O)N(C)c1nc(C)nc(OC)n1
not listed: [1] | [2] | [3] | [5] | [18] | [19]
inactive: all other assays above

COc1cc(OC)nc(NC(=O)NS(=O)(=O)c2cc(NC=O)ccc2C(=O)N(C)C)n1
not listed: [1] | [3] | [5] | [17] | [19]
inactive: all other assays above

C#CCN1C(=O)COc2cc(F)c(N3C(=O)C4=C(CCCC4)C3=O)cc21
active: [11] 40.4 µM
not listed: [2] | [16] | [17] | [18] | [19]
inactive: all other assays above

Clc1ccccc1-c1nnc(-c2ccccc2Cl)nn1
active: [11] 13.6 µM
not listed: [1] | [2] | [3] | [15] | [16] | [17] | [19]
inactive: all other assays above

CCC(C)(C)C(=O)OC1=C(c2ccc(Cl)cc2Cl)C(=O)OC12CCCCC2
active: [10] 4.04 µM | [11] 1.27 µM | [18] 13.4 µM | [13] 33.9 µM
not listed: [1] | [2] | [5] | [14] | [17]
inactive: all other assays above

COP(=O)(OC)OC=C(Cl)Cl
active: [11] 35.7 µM | [12] 11.5 µM
not listed: [1] | [2] | [3] | [16] | [18] | [19]
inactive: all other assays above

N#CN
not listed: [1] | [2] | [3] | [16] | [19]
inactive: all other assays above

O=S1OCC2C(CO1)C1(Cl)C(Cl)=C(Cl)C2(Cl)C1(Cl)Cl (centres undefined)
active: [13] 15.9 µM
not listed: [1] | [2] | [3] | [18] | [19]
inactive: all other assays above

CC[C@H](C)[C@H]1O[C@]2(C=C[C@@H]1C)C[C@@H]1C[C@@H](C/C=C(\C)[C@@H](O[C@H]3C[C@H](OC)[C@@H](O[C@H]4C[C@H](OC)[C@@H](O)[C@H](C)O4)[C@H](C)O3)[C@@H](C)/C=C/C=C3\CO[C@@H]4[C@H](O)C(C)=C[C@@H](C(=O)O1)[C@]34O)O2 (tested in a mixture with another compound)
active: [13] 5.44 µM
not listed: [2] | [3] | [5] | [6] | [17] | [18] | [19]
inactive: all other assays above

CCOC1Oc2ccc(OS(C)(=O)=O)cc2C1(C)C (centres undefined)
active: [11] 9.79 µM | [12] 23.9 µM
not listed: [1] | [2] | [16] | [17] | [19]
inactive: all other assays above
